These results are taken from the supplement of paper PMC12819154, “High-throughput peptide-centric local stability assay extends protein–ligand identification to membrane proteins, tissues and bacteria” (Nature Structural & Molecular Biology, 2025).

Chain of UniProt Q9QXX4 (Q9QXX4 whole entry): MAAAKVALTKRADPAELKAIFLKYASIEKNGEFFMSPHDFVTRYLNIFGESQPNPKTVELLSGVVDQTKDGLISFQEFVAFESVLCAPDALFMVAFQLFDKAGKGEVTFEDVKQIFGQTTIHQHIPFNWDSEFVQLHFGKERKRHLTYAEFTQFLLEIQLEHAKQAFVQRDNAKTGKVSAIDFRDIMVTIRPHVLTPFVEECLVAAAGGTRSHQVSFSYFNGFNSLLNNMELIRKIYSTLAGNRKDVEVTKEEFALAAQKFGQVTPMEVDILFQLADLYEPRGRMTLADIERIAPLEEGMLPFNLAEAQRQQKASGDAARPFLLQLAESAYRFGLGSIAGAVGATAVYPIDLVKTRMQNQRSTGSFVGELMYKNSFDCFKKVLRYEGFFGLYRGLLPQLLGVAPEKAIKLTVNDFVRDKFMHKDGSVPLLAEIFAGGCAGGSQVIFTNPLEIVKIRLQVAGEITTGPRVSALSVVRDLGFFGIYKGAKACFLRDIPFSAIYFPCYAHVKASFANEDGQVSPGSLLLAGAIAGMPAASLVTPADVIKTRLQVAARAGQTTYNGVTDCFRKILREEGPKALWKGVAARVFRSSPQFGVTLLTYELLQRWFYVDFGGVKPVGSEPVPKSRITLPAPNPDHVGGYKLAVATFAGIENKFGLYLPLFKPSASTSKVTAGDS
Chain of UniProt Q8C078 (Q8C078 whole entry, looked up): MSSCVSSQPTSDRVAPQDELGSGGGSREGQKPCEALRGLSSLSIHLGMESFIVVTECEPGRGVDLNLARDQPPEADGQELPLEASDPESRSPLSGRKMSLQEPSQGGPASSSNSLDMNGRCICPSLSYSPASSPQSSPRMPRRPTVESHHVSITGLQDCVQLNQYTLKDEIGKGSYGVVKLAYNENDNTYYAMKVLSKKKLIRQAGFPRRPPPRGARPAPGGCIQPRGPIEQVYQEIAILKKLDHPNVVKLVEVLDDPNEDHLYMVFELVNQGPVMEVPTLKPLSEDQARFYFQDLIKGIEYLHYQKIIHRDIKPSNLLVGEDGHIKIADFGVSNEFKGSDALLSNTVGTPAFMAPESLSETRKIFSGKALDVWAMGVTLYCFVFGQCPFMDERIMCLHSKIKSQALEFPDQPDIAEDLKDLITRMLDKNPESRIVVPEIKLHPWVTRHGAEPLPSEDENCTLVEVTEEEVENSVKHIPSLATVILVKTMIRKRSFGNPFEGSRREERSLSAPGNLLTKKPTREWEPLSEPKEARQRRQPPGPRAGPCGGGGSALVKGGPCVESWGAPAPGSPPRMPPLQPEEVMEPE
Chain of UniProt Q61335 (Q61335 whole entry): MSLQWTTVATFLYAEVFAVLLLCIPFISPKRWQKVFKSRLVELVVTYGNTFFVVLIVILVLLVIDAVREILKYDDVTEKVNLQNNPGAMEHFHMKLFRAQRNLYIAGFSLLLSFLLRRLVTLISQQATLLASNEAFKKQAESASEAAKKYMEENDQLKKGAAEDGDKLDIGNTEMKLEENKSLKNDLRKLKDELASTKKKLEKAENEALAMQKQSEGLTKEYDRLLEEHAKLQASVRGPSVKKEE
Chain of UniProt Q3UTQ8 (Q3UTQ8 whole entry): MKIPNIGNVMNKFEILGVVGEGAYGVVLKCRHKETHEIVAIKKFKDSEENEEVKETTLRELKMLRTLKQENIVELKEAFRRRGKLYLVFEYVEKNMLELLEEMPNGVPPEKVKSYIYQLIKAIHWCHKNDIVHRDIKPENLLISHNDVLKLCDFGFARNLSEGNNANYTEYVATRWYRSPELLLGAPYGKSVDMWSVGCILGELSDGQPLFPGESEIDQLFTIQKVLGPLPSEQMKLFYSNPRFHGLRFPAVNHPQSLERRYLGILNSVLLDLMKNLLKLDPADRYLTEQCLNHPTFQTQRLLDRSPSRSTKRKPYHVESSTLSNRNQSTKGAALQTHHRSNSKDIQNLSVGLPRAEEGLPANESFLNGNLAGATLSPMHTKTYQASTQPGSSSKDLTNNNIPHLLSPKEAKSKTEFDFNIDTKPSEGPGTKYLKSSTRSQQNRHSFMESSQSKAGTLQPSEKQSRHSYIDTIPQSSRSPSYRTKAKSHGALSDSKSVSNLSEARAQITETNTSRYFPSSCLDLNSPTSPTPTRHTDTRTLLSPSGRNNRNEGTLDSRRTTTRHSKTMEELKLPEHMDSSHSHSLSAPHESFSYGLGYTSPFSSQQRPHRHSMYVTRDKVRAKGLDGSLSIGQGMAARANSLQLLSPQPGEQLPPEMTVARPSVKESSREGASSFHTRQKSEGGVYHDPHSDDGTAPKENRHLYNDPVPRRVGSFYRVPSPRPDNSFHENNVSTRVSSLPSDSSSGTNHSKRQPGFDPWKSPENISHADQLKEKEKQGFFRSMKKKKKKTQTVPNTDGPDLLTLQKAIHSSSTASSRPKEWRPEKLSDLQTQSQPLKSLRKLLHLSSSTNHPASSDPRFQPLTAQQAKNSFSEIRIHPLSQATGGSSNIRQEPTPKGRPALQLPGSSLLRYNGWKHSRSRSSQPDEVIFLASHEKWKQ
Chain of UniProt O70293 (O70293 whole entry): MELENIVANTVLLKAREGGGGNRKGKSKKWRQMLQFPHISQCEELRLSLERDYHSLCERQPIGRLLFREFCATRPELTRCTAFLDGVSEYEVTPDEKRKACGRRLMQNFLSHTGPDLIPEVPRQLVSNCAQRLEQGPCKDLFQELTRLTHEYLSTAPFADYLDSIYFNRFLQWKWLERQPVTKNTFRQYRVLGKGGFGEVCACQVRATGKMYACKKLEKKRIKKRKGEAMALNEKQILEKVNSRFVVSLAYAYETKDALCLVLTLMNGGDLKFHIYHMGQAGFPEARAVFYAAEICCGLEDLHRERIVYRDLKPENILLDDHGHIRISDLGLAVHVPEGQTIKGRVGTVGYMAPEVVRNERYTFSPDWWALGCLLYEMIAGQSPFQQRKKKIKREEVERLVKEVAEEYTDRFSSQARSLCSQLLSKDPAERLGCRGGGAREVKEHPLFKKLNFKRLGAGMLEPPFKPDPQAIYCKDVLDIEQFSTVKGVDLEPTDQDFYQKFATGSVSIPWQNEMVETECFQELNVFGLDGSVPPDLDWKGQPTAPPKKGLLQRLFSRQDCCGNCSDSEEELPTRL
Chain of UniProt Q7TMR0 (Q7TMR0 whole entry): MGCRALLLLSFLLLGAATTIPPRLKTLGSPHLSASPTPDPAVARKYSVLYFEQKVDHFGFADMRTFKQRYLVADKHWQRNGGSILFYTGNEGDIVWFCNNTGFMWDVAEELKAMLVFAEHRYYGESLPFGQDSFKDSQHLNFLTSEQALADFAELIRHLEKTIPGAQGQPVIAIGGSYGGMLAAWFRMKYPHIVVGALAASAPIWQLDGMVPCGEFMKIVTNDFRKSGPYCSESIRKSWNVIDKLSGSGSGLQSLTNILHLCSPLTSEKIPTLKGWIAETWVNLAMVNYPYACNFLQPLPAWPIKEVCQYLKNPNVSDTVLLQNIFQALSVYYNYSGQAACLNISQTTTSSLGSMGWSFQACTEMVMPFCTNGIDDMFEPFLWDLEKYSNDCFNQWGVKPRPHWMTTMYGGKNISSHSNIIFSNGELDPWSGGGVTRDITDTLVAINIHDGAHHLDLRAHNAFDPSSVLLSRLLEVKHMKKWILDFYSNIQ
Chain of UniProt P30681 (P30681 whole entry): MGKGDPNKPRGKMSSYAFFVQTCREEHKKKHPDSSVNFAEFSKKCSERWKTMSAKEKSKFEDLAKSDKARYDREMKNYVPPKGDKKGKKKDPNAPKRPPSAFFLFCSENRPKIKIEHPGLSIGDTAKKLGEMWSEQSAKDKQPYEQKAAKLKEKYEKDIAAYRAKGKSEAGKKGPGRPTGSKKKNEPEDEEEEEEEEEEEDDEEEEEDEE
Chain of UniProt P43883 (P43883 whole entry): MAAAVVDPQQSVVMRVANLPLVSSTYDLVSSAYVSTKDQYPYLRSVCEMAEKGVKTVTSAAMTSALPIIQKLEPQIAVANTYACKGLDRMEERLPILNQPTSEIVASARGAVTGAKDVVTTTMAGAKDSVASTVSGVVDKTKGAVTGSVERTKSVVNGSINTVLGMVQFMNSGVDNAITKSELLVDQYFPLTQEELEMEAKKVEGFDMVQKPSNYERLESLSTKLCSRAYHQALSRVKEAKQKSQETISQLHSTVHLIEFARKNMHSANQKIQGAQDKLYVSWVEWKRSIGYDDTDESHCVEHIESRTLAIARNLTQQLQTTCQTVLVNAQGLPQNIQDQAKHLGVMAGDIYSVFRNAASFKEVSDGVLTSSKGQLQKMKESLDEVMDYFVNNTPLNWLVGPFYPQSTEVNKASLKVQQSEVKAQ
Chain of UniProt O89112 (O89112 whole entry): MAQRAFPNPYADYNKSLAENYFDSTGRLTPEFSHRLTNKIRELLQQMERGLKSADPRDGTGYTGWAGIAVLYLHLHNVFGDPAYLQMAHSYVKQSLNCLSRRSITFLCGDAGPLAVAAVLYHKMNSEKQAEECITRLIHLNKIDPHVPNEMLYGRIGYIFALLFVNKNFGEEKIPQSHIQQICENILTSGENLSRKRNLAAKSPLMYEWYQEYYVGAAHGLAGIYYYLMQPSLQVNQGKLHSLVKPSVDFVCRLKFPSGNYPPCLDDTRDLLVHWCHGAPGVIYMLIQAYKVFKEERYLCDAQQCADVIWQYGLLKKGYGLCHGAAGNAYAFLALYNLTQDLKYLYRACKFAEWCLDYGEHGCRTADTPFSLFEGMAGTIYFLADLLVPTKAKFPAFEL

Compound in the assay: CN[C@@H]1C[C@H]2O[C@@](C)([C@@H]1OC)n1c3ccccc3c3c4c(c5c6ccccc6n2c5c31)C(=O)NC4 [staurosporine]
Nature of the assay: log2 fold change of tryptic peptide abundance, ligand vs vehicle (limited proteolysis) (log2 ratio); higher = more trypsin-susceptible (destabilized). To be noted: ligand concentration: 20 uM; sample: mouse liver crude lysate; replicate design: treated separately.
As for “UniProt Q8C078 (peptide sequence: DIKPSNLLVGEDGHIK, peptide start residue: 312)”, the log2 fold change is -3.1.

Take “UniProt Q61335 (peptide sequence: QAESASEAAK, peptide start residue: 139)”: the log2 fold change was 0.352.

Regarding “UniProt O70293 (peptide sequence: EFCATRPELTR, peptide start residue: 69)”, the log2 fold change was -1.23.

Consider “UniProt P30681 (peptide sequence: MSSYAFFVQTCREEHK, peptide start residue: 13)”, for which the log2 fold change is -0.185.

With “UniProt Q01705 (peptide sequence: QWTQQHLDAADLR, peptide start residue: 1832)”, the log2 fold change was -0.742.

Take “UniProt P43883 (peptide sequence: DQYPYLR, peptide start residue: 38)”: the log2 fold change was 0.671.

For the target “UniProt Q7TMR0 (peptide sequence: AHNAFDPSSVLLSR, peptide start residue: 459)”, the log2 fold change stood at 0.784.

In the case of “UniProt O89112 (peptide sequence: AFPNPYADYNK, peptide start residue: 5)”, the log2 fold change was determined as 0.594.

Take “UniProt Q9R117 (peptide sequence: NVLLDNDR, peptide start residue: 1025)”: the log2 fold change was -1.42.

In the case of “UniProt Q9QXX4 (peptide sequence: AGQTTYNGVTDCFRK, peptide start residue: 555)”, the log2 fold change was 0.466.

Take “UniProt Q3UTQ8 (peptide sequence: DIKPENLLISHNDVLK, peptide start residue: 135)”: the log2 fold change was -1.56.
